Source: PubChem BioAssay (EPA / NIEHS)
Inconclusive results are not listed. Calls of active or inactive are those of the source. The calls were made as follows, unless noted: active = hit-call score of the fitted dose curve at least 0.9, where 1 is the maximum; inactive = score below 0.9.

Experiments:
[1] = ACEA_ER_80hr: ACEA Biosciences xCELLigence Real-Time Cell Analysis on Estrogen Receptor Agonism for Proliferation (AID 2282667; active = hit-call score of the fitted dose curve at least 0.9, where 1 is the maximum); settings: T47D proliferation, impedance (xCELLigence), 80 h
Procedure, shortened: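 Cell-growth kinetics were measured by impedance in T47D cells treated continuously with compound (top 100 uM final, 1:4 steps, 8 points). Activity at 80 h was scored as signal gain over the DMSO baseline.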

[2] = ATG_CRE_CIS: Attagene CIS-FACTORIAL HepG2 Assay for human cAMP Responsive Element (CRE) binding protein 3 (AID 2282926); settings: HepG2 CRE cis-reporter, Attagene multiplexed mRNA; actives raise or lower the signal
Procedure, shortened: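 Cells carrying cis-regulated reporter constructs respond through their own endogenous factors. After 24 h treatment, RNA is reverse-transcribed, amplified, labelled and sized by capillary electrophoresis; up- and down-regulation are both scored against vehicle.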

[3] = target: CCAAT/enhancer-binding protein beta (Homo sapiens) (UniProt P17676); assay: ATG_C_EBP_CIS: Attagene CIS-FACTORIAL HepG2 Assay for human CCAAT/Enhancer Binding Protein (C/EBP) beta (AID 2282927); settings: HepG2 Attagene cis-factorial transcription factor reporter; actives raise or lower the signal
CCAAT/enhancer-binding protein beta (Homo sapiens), sequence (P17676 whole entry, looked up): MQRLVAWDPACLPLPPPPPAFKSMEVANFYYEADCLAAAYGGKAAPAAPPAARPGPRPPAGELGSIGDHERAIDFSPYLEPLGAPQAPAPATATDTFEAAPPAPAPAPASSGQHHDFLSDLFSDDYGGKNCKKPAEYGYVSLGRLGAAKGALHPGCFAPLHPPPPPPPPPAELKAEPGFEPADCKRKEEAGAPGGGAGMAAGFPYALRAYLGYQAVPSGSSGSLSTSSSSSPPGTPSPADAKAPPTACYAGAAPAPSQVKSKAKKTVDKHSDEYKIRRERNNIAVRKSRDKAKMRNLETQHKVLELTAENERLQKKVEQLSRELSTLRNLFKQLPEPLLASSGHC
Procedure, shortened: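 Changes in reporter mRNA, rather than exogenous chimeric receptor activity, reflect native C/EBP signalling in transfected HepG2 cells dosed for 24 h; transcripts are detected by RT-PCR and capillary electrophoresis.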

[4] = ATG_CMV_CIS: Attagene CIS-FACTORIAL HepG2 Assay for human CMV (Internal Marker) (AID 2282928); settings: HepG2 CMV promoter reporter, transcription factor profiling; actives raise or lower the signal;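 also: endpoint acts as a background internal control marker rather than a target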
Procedure, shortened: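 Fluorescence intensity of RT-PCR-derived reporter fragments, resolved by capillary electrophoresis, gives the signal. HepG2 liver cells bearing transfected cis-element reporters were treated 24 h; activity in either direction was fit relative to DMSO-treated controls.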

[5] = ATG_DR4_LXR_CIS: Attagene CIS-FACTORIAL HepG2 Assay for human Liver X Receptor (LXR), DR4 submotif (AID 2282929); settings: HepG2 Attagene DR4 cis-reporter, mRNA transcription; actives raise or lower the signal
Procedure, shortened: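 Total RNA from 24 h-treated, MRTU-transfected HepG2 cells underwent reverse transcription, PCR, fluorescent primer extension and restriction digestion before capillary electrophoresis. Both increases and decreases in reporter signal were fitted against DMSO.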

[6] = target: Aryl hydrocarbon receptor (Homo sapiens) (UniProt P35869); assay: ATG_Ahr_CIS: Attagene CIS-FACTORIAL HepG2 Assay for human Aryl Hydrocarbon Receptor (Ahr) (AID 2282930); settings: HepG2 AhR cis-factorial reporter transcription; actives raise or lower the signal
Aryl hydrocarbon receptor (Homo sapiens), sequence (P35869 whole entry, looked up): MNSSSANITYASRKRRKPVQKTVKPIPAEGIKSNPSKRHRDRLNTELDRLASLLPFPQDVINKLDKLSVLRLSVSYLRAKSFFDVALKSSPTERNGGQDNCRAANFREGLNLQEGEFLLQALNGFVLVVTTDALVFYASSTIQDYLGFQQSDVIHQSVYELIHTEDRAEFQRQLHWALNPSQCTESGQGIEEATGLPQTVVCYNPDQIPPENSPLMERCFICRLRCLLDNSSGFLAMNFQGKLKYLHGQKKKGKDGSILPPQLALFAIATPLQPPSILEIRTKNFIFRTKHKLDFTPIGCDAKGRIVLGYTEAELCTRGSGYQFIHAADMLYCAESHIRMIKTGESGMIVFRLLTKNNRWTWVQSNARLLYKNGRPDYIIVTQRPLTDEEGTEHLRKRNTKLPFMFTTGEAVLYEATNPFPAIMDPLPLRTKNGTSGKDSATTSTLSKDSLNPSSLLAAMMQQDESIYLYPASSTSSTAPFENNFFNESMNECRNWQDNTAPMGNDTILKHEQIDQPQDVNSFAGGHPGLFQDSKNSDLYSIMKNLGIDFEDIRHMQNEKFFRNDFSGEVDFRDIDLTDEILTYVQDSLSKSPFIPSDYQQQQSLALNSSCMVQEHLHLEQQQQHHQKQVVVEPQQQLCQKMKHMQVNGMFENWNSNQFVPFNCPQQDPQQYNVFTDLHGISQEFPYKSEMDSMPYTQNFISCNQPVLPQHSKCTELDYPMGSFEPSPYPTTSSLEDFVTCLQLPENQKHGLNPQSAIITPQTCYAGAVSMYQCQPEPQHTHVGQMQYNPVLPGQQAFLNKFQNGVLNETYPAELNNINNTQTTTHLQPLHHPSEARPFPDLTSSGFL
Procedure, shortened: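 HepG2, transient MRTU (cis) transfection, 24 h exposure. RNA → cDNA → PCR → 6-FAM primer extension → HpaI 2 h 37 C → CE. Fit: bidirectional, DMSO baseline.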

[7] = ATG_AP_1_CIS: Attagene CIS-FACTORIAL HepG2 Assay for human Activator Protein 1 (AP-1) (AID 2282931); settings: HepG2 Attagene cis-factorial AP-1 reporter mRNA; actives raise or lower the signal
Procedure, shortened: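 HepG2, transient cis-reporter transfection; 24 h; readout RT-PCR/CE fluorescence; DMSO baseline, gain and loss fitted.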

[8] = ATG_BRE_CIS: Attagene CIS-FACTORIAL HepG2 Assay for human Bone Morphogenetic Protein (BMP) Response Element (BRE) (AID 2282933); settings: HepG2 BMP response element reporter, Attagene transcription factor profiling; actives raise or lower the signal
Procedure, shortened: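 Gain- or loss-of-signal was derived by bidirectional fitting against DMSO controls. The signal came from reporter mRNA, measured by RT-PCR and capillary electrophoresis, in HepG2 cells transiently carrying multiple reporter units and dosed for 24 h.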

[9] = target: Retinoic acid receptor alpha (Homo sapiens) (UniProt P10276); assay: ATG_DR5_RAR_CIS: Attagene CIS-FACTORIAL HepG2 Assay for human Retinoic Acid Receptor Alpha (RARE), DR5 submotif (AID 2282934); settings: HepG2 Attagene cis-factorial RARE DR5 reporter, mRNA; actives raise or lower the signal
Retinoic acid receptor alpha (Homo sapiens), sequence (P10276 whole entry, looked up): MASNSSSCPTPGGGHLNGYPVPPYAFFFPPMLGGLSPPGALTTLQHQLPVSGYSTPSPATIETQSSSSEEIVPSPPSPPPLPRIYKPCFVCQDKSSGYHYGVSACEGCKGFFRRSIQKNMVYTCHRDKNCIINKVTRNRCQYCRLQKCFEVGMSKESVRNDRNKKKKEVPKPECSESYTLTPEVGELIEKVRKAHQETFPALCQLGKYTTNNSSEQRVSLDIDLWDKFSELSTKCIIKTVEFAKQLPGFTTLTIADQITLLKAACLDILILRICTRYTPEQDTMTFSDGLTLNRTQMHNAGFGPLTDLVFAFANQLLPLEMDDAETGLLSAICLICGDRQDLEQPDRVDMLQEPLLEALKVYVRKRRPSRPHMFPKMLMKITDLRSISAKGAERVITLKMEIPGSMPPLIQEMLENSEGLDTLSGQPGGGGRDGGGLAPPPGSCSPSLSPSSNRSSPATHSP
Procedure, shortened: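 HepG2, transient cis-reporter transfection, 24 h exposure. mRNA readout: RT-PCR, FAM label, HpaI cut, capillary electrophoresis. DMSO baseline, gain/loss fitting.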

[10] = target: Transcription factor E2F1 (Homo sapiens) (UniProt Q01094); assay: ATG_E2F_CIS: Attagene CIS-FACTORIAL HepG2 Assay for human E2F Transcription Factor 1 (AID 2282935); settings: HepG2 Attagene cis-reporter, E2F reporter RNA transcripts; actives raise or lower the signal
Transcription factor E2F1 (Homo sapiens), sequence (Q01094 whole entry, looked up): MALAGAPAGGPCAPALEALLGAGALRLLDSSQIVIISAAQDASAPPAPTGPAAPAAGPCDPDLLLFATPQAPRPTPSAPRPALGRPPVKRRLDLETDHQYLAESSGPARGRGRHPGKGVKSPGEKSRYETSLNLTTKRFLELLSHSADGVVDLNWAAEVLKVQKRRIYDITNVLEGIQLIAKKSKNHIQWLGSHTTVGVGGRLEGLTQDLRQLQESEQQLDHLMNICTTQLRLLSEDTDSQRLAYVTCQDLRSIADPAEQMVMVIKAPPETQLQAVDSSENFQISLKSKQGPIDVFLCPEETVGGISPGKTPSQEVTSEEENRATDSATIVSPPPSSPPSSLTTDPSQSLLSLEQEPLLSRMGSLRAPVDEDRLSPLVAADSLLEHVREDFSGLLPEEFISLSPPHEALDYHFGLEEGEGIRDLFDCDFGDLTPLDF
Procedure, shortened: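 Gain or loss of reporter transcript, fitted against DMSO, reflects E2F1-driven transcription. Transiently transfected HepG2 dosed 24 h before RNA isolation. Quantified by fluorescent RT-PCR products separated by capillary electrophoresis.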

[11] = ATG_E_Box_CIS: Attagene CIS-FACTORIAL HepG2 Assay for human Enhancer Box (E-box) (AID 2282936); settings: HepG2 E-box cis-reporter transcription, actives raise or lower the signal
Procedure, shortened: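 E-box-driven reporter transcripts measured in transiently transfected HepG2 after 24 h exposure: RNA reverse-transcribed, PCR-amplified, fluorescently labelled, digested and resolved by capillary electrophoresis. Gain or loss relative to DMSO.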

[12] = ATG_M_61_CIS: Attagene CIS-FACTORIAL HepG2 Assay for M61 Transcription Factor (Internal Marker) (AID 2282937); settings: HepG2 Attagene CIS-FACTORIAL M61 internal marker reporter; actives raise or lower the signal
Procedure, shortened: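 Transfect HepG2 with MRTUs; dose 24 h; isolate RNA; reverse-transcribe with DNase I treatment; PCR-amplify, FAM-label and cut with HpaI for 2 h at 37 C; resolve by CE. Bidirectional fitting against DMSO.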

[13] = ATG_EGR_CIS: Attagene CIS-FACTORIAL HepG2 Assay for human Early Growth Response 1 (EGR1) (AID 2282938); settings: HepG2 Attagene CIS-FACTORIAL EGR reporter mRNA; actives raise or lower the signal
Procedure, shortened: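 After a 24 h treatment of transiently transfected HepG2 cells, total RNA was reverse-transcribed and reporter sequences PCR-amplified, labelled and run on capillary electrophoresis. Reporters sit under cis-regulatory promoters sensing endogenous factors.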

[14] = ATG_ERE_CIS: Attagene CIS-FACTORIAL HepG2 Assay for Estrogen Response Element (ERE) (AID 2282940); settings: HepG2 ERE cis-reporter, Attagene RNA transcript; actives raise or lower the signal
Procedure, shortened: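 HepG2, transient cis-reporter units, 24 h exposure. RNA isolated, oligo(dT) RT, reporter-specific PCR, FAM extension, HpaI cut, CE detection. Gain/loss-of-signal vs DMSO.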

[15] = ATG_Ets_CIS: Attagene CIS-FACTORIAL HepG2 Assay for human Erythroblast Transformation Specific (ETS) (AID 2282941); settings: HepG2 ETS cis-reporter transcription, actives raise or lower the signal
Procedure, shortened: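 Multiplexed reporter transcript profiling: HepG2, 24 h treatment, total RNA to cDNA, PCR, 6-FAM labelling, HpaI cut, capillary electrophoresis. Gain- or loss-of-signal fitted against DMSO.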

[16] = target: Hepatocyte nuclear factor 3-beta (Homo sapiens) (UniProt Q9Y261); assay: ATG_FoxA2_CIS: Attagene CIS-FACTORIAL HepG2 Assay for human Forkhead box A2 (FOXA2) (AID 2282942); settings: HepG2 cis-reporter transcription factor activity, 24 h; actives raise or lower the signal
Hepatocyte nuclear factor 3-beta (Homo sapiens), sequence (Q9Y261 whole entry, looked up): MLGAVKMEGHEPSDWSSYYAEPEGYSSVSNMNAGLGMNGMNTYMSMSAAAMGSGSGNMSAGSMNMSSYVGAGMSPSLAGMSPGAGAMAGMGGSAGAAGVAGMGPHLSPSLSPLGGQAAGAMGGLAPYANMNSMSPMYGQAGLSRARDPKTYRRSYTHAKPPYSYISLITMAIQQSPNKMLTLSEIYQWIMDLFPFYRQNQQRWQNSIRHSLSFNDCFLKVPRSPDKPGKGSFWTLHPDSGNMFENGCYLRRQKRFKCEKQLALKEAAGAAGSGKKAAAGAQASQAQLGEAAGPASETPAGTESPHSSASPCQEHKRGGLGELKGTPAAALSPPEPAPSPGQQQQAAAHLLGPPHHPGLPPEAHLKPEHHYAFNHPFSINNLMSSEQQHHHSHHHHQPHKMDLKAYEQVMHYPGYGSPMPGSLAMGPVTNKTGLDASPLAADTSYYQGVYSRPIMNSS
Procedure, shortened: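 24 h dosing of HepG2 bearing cis-reporter constructs; mRNA readout by RT-PCR/CE fluorescence; bidirectional fit, DMSO baseline.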

[17] = ATG_FoxO_CIS: Attagene CIS-FACTORIAL HepG2 Assay for human Forkhead box O (FoxO) (AID 2282943); settings: HepG2 Attagene cis-reporter, FoxO element, mRNA; actives raise or lower the signal
Procedure, shortened: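 Human hepatoma HepG2 cells carry transiently introduced reporter transcription units controlled by cis promoter elements. Chemical treatment lasted 24 h, and mRNA signal was compared with DMSO.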

[18] = ATG_AP_2_CIS: Attagene CIS-FACTORIAL HepG2 Assay for human Activator Protein 2 (AP-2) (AID 2282932); settings: HepG2 AP-2 cis-reporter, Attagene transcription factor profiling; actives raise or lower the signal
Procedure, shortened: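 Endogenous transcription factor activity is reported through transfected multiplex reporter constructs in HepG2, after 24 h of compound exposure. Transcripts were quantified by RT-PCR and capillary electrophoresis of fluorescent fragments. Bidirectional fit against DMSO.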

[19] = ATG_M_19_CIS: Attagene CIS-FACTORIAL HepG2 Assay for M19 Transcription Factor (Internal Marker) (AID 2282939); settings: HepG2 Attagene CIS-FACTORIAL M19 internal marker reporter; actives raise or lower the signal
Procedure, shortened: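 Following a 24 h exposure, RNA from transfected HepG2 cells was reverse-transcribed, PCR-amplified with reporter-specific primers, end-labelled with 6-FAM and HpaI-digested before capillary separation. Values represent gain or loss versus DMSO.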

[20] = ATG_GATA_CIS: Attagene CIS-FACTORIAL HepG2 Assay for human GATA Binding Protein (AID 2282944); settings: HepG2 GATA cis-element reporter, Attagene multiplex mRNA; actives raise or lower the signal
Procedure, shortened: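 DMSO serves as negative control and baseline for bidirectional fitting of reporter mRNA changes. HepG2 cells bearing transiently transfected cis-promoter reporters were exposed 24 h; transcripts detected via RT-PCR and capillary electrophoresis.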

Measured: AC50

Nc1ncnc2nc[nH]c12
not listed: [18] | [19] | [20]
inactive: all other assays above

O=C(O)/C=C/c1ccccc1
active: [1] 2.06 µM
not listed: [5] | [14] | [20]
inactive: all other assays above

CCCC(C)C(=O)OCC (stereo unspecified)
not listed: [18]
inactive: all other assays above

CCCC=C(C=O)CC
active: [6] 100 µM
not listed: [5] | [15]
inactive: all other assays above
